# Results: PubChem BioAssay AID2427 (National Center for Advancing Translational Sciences (NCATS), 2010)
# Active and inactive are the calls of the source.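 The calls were made as follows: active = melting temperature shift above 3 C; inconclusive = shift above 1 C but not above 3 C; inactive = the rest.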
# Biological target: 15-hydroxyprostaglandin dehydrogenase [NAD(+)] (Homo sapiens) (UniProt P15428)
# Test: Thermal Shift Assay for Inhibitors of HPGD (15-Hydroxyprostaglandin Dehydrogenase)
# Conditions: Recombinant HPGD thermal shift, SYPRO orange DSF, at 250 µM, stronger effect = higher value
# Experimental: Assay Overview: Human 15-Hydroxyprostaglandin dehydrogenase (HPGD) catalyzes the inactivation of prostaglandin E2, and plays a major role in cancer biology by antagonizing the oncogenic potential of cyclooxygenase type 2 (COX2). Studies to assess the stability of human 15-PGDH in presence of compounds was performed as described (Niesen et al., 2007) with variations. References 1. Myung SJ, Rerko RM, Yan M, Platzer P, Guda K, Dotson A, Lawrence E, Dannenberg AJ, Lovgren AK, Luo G, Pretlow TP, Newman RA, Willis J, Dawson D, Markowitz SD. 15-Hydroxyprostaglandin dehydrogenase is an in vivo suppressor of colon tumorigenesis. Proc Natl Acad Sci U S A. 2006 Aug 8;103(32):12098-102. 2. Yan M, Rerko RM, Platzer P, Dawson D, Willis J, Tong M, Lawrence E, Lutterbaugh J, Lu S, Willson JK, Luo G, Hensold J, Tai HH, Wilson K, Markowitz SD. 15-Hydroxyprostaglandin dehydrogenase, a COX-2 oncogene antagonist, is a TGF-beta-induced suppressor of human gastrointestinal cancers. Proc Natl Acad Sci U S A. 2004 Dec 14;101(50):17468-73. 3. Yang L, Amann JM, Kikuchi T, Porta R, Guix M, Gonzalez A, Park KH, Billheimer D, Arteaga CL, Tai HH, Dubois R, Carbone DP, Johnson DH. Inhibition of Epidermal Growth Factor Receptor Signaling Elevates 15-Hydroxyprostaglandin Dehydrogenase in Non-Small-Cell Lung Cancer. Cancer Res. 2007 Jun 15;67(12):5587-5593. 4. Niesen FH, Berglund H, Vedadi M: The use of differential scanning fluorimetry to detect ligand interactions that promote protein stability. Nature protocols 2007; 2:2212-2221 NIH Chemical Genomics Center [NCGC] Structural Genomics Consortium [SGC]
# HPGD was diluted to a final assay concentration of 1 uM in 100 mM Tris buffer, pH 8.0, containing 0.01% Tween-20 and 1:1000 SYPRO orange dye. The final assay volume is 10 ul, with or without 200 uM of either NAD+ or NADH. Compounds were added 1:5 from appropriate stock solutions in 10% (v/v) DMSO to comprise either 50 or 250 uM final concentrations. Heat denaturation curves were recorded using a RT-PCR instrument (Mx3005p, Agilent) applying a temperature gradient of 2 degree C/min. Analysis of the data was performed using DSF Analysis vers. 2.5 (ftp://ftp.sgc.ox.ac.uk/pub/biophysics) and Prism 5.0 (GraphPad Software, Inc.)
# 15-hydroxyprostaglandin dehydrogenase [NAD(+)] (Homo sapiens), sequence (P15428 whole entry, looked up): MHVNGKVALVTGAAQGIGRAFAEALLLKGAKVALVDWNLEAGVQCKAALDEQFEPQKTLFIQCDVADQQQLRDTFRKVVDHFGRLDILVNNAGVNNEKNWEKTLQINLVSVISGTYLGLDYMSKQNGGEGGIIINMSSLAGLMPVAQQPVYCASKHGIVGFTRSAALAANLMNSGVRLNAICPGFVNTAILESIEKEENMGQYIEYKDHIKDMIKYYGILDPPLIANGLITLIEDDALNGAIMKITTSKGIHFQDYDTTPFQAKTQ
row,SMILES,thermal shift (delta Tm)
1,O=C(CSc1nc(-c2ccccc2)nn1C(=O)c1ccccc1)Nc1cccc([N+](=O)[O-])c1,4 C (active)
2,COc1ccc(OC)c(C(=O)c2ccc(C(=O)N3CCCCC3)cc2)c1,3 C (active)
3,Fc1ccccc1CSc1nc2ncc(Br)cc2[nH]1,7.6 C (active)
4,COCCNC(=O)c1nc2c(nnn2Cc2cc(C)ccc2C)c(=O)[nH]1,8.9 C (active)
5,Cc1cccc(-n2cnc3cc(C(=O)N4CCCCC4)ccc32)c1,7.3 C (active)
6,Cc1cc(-c2nnc3n2CCCCC3)c(C)n1-c1ccccc1,5 C (active)
7,COCCNC(=O)C1CCC(Cn2c(=S)[nH]c3ccccc3c2=O)CC1 (stereo not given),3.7 C (active)
8,O=C(CSc1nc2ncc(Br)cc2[nH]1)c1cccc([N+](=O)[O-])c1,6.9 C (active)
9,O=C(C1CCC(Cn2c(=S)[nH]c3ccccc3c2=O)CC1)N1CCOCC1 (stereo not given),6 C (active)
10,O=c1[nH]c(SCc2ccccc2Cl)nc2c1CCC2,9.2 C (active)
11,O=C(c1ccc2c(c1)OCO2)N1CCc2ccccc2C1,3.3 C (active)
12,O=C(c1ccc2c(c1)OCCO2)N1CCCCC1,3.5 C (active)
13,CC1CCCN(C(=O)c2ccc(COc3ccccc3Br)cc2)C1 (stereo not given),3.8 C (active)
14,CCN(CC)C(=O)c1sc2nc(-c3cccs3)cc(-c3ccc(Cl)cc3)c2c1N,0.9 C (inactive)
15,O=C(c1ccc(N2C(=O)C3CC=C(Cl)CC3C2=O)cc1)N1CCCCC1 (stereo not given),3 C (active)
16,Cc1ccc(-c2n[nH]c(=S)n2/N=C/C=C\c2ccccc2[N+](=O)[O-])cc1,4.5 C (active)
17,COc1ccc(-c2cc(C(F)(F)F)n3nc(C(=O)N4CCCCC4)cc3n2)cc1OC,3.9 C (active)
18,O=C(CCc1ccc(Oc2cc([N+](=O)[O-])cc([N+](=O)[O-])c2)cc1)N1CCCCC1,3.1 C (active)
19,O=C(c1ccc(COc2ccccc2Br)cc1)N1CCCCC1,7.1 C (active)
20,COc1ccc2cc(C(=O)N3CCCCCC3)sc(=O)c2c1OC,3.2 C (active)

# Same assay, conditions: Recombinant HPGD thermal shift, SYPRO orange DSF, measured here: delta Tm with NADH cofactor, at 250 µM, stronger effect = higher value
row,SMILES,thermal shift (delta Tm) [C]
1,O=C(CSc1nc(-c2ccccc2)nn1C(=O)c1ccccc1)Nc1cccc([N+](=O)[O-])c1,-7.6
2,COc1ccc(OC)c(C(=O)c2ccc(C(=O)N3CCCCC3)cc2)c1,6.6
3,Fc1ccccc1CSc1nc2ncc(Br)cc2[nH]1,1.5
4,COCCNC(=O)c1nc2c(nnn2Cc2cc(C)ccc2C)c(=O)[nH]1,6.6
5,Cc1cccc(-n2cnc3cc(C(=O)N4CCCCC4)ccc32)c1,13.5
6,Cc1cc(-c2nnc3n2CCCCC3)c(C)n1-c1ccccc1,10.5
7,COCCNC(=O)C1CCC(Cn2c(=S)[nH]c3ccccc3c2=O)CC1 (stereo not given),4.7
8,O=C(CSc1nc2ncc(Br)cc2[nH]1)c1cccc([N+](=O)[O-])c1,1.7
9,O=C(C1CCC(Cn2c(=S)[nH]c3ccccc3c2=O)CC1)N1CCOCC1 (stereo not given),3.9
10,O=c1[nH]c(SCc2ccccc2Cl)nc2c1CCC2,1.6
11,O=C(c1ccc2c(c1)OCO2)N1CCc2ccccc2C1,4.4
12,O=C(c1ccc2c(c1)OCCO2)N1CCCCC1,7.8
13,CC1CCCN(C(=O)c2ccc(COc3ccccc3Br)cc2)C1 (stereo not given),10.6
14,CCN(CC)C(=O)c1sc2nc(-c3cccs3)cc(-c3ccc(Cl)cc3)c2c1N,2.9
15,O=C(c1ccc(N2C(=O)C3CC=C(Cl)CC3C2=O)cc1)N1CCCCC1 (stereo not given),6.1
16,Cc1ccc(-c2n[nH]c(=S)n2/N=C/C=C\c2ccccc2[N+](=O)[O-])cc1,0.2
17,COc1ccc(-c2cc(C(F)(F)F)n3nc(C(=O)N4CCCCC4)cc3n2)cc1OC,9.6
18,O=C(CCc1ccc(Oc2cc([N+](=O)[O-])cc([N+](=O)[O-])c2)cc1)N1CCCCC1,7.9
19,O=C(c1ccc(COc2ccccc2Br)cc1)N1CCCCC1,10.6
20,COc1ccc2cc(C(=O)N3CCCCCC3)sc(=O)c2c1OC,7.8
